Measurements from the supplement of paper PMC11732987, “Enantioselective OTUD7B fragment discovery through chemoproteomics screening and high-throughput optimisation” (Communications Chemistry, 2025).
A number with no mark means an inactive call.

What was measured:
Assay in all cases: log2 ratio of Biotin-Ahx-Ub-VS probe labelling (fragment/DMSO); higher = less target engagement (more negative = stronger competition), active = hit call of the paper (q ≤ 0.05, log2 ratio ≤ -1)
Details in all cases: compound concentration: 200 uM; treatment time: 3 h
[1] = molecular target: T1, USP19 (UniProt O94966)
T1 sequence (whole entry): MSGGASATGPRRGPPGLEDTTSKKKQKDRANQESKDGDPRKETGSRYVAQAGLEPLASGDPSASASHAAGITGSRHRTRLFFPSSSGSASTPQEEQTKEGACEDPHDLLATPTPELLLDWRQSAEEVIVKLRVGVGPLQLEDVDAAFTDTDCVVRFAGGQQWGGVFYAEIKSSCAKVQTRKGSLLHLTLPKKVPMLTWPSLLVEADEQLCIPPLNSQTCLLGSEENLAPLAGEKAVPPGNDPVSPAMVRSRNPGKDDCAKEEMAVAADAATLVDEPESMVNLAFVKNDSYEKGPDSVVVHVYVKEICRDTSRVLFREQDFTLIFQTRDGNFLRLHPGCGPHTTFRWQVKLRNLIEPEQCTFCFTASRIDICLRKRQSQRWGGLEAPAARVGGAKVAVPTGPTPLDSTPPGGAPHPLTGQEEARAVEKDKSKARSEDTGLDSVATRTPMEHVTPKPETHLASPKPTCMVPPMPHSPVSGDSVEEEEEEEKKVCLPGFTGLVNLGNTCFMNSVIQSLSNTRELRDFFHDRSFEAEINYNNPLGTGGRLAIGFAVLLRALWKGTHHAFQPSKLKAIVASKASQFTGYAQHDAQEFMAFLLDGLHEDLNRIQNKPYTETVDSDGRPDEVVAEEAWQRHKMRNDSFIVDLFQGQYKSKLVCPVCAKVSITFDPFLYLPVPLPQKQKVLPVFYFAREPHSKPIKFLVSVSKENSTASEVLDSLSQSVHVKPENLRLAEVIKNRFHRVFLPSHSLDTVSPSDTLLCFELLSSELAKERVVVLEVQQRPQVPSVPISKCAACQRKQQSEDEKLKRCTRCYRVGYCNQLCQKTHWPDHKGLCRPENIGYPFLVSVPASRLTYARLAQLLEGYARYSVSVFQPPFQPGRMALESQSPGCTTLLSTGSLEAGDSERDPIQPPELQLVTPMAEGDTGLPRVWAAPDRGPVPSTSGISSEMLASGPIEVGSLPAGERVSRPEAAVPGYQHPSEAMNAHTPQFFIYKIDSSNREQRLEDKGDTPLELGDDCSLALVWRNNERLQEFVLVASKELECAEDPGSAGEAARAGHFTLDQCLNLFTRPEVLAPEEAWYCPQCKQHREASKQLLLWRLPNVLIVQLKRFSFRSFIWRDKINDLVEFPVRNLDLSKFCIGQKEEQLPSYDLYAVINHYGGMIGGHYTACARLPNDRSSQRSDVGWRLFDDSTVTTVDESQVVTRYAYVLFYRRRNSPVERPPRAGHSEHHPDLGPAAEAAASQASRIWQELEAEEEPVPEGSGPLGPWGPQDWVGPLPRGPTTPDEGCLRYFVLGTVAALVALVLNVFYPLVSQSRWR
Summary of the method: (§1)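 HEK293T lysate in Tris/CHAPS/IGEPAL buffer with protease inhibitors (495 µg per sample) was given fragment at 200 µM or vehicle for 3 h, in triplicate. It then received Biotin-Ahx-Ub-VS at 0.5 µM final for 1 h. Labelled DUBs were NeutrAvidin-enriched, digested with LysC and trypsin, and run by diaPASEF LC-MS/MS. Values are average log2 fragment/vehicle ratios by unpaired t-test on global-median-normalised Spectronaut quantities of proteins with ≥2 unique peptides.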

[2] = molecular target: T2, USP22 (UniProt Q9UPT9)
T2 sequence (whole entry): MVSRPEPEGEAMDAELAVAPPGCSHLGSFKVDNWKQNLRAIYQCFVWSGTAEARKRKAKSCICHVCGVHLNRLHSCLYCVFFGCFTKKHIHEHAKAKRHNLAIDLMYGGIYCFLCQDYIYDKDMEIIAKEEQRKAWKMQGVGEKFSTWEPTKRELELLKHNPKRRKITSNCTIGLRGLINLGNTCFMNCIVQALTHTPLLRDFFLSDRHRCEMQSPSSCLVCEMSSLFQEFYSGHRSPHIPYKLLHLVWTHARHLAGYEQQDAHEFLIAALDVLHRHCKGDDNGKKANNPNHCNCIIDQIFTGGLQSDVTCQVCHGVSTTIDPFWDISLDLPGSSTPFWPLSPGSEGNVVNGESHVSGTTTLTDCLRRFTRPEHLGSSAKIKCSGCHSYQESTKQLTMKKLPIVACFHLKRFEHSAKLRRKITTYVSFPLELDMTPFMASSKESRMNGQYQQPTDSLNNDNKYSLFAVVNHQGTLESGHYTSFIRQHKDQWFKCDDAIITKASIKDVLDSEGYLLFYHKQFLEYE
Summary of the method: as §1

[3] = molecular target: USP24 (UniProt Q9UPU5)
Summary of the method: as §1

[4] = molecular target: T3, USP25 (UniProt Q9UHP3)
T3 sequence (whole entry): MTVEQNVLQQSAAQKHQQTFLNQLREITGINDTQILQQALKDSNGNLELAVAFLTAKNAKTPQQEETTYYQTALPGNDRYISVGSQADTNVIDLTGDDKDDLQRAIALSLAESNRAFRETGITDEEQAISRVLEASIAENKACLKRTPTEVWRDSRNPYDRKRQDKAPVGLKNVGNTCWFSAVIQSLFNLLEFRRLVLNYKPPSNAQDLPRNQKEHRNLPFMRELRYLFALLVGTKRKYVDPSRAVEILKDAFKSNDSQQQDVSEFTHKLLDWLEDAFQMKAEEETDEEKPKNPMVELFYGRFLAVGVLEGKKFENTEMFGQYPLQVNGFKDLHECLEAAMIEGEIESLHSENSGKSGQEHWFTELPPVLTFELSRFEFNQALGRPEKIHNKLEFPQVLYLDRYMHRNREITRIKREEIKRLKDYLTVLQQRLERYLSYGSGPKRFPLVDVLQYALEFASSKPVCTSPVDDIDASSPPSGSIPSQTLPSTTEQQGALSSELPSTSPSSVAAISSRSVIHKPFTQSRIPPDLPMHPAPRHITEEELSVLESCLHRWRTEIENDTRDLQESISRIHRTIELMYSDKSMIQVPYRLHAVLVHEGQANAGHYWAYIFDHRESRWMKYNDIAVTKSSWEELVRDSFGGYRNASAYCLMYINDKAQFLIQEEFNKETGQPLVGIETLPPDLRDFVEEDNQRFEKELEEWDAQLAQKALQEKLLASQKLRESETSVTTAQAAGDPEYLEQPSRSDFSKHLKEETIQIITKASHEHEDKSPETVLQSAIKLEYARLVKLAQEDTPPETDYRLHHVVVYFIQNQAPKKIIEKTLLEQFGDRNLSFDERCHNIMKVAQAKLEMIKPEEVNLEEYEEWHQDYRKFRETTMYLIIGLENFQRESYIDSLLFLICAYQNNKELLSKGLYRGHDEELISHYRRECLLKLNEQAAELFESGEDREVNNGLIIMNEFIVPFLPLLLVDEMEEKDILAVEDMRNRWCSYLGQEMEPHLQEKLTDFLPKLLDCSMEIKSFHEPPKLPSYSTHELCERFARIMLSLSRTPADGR
Summary of the method: as §1

[5] = molecular target: T4, USP28 (UniProt Q96RU2)
T4 sequence (whole entry): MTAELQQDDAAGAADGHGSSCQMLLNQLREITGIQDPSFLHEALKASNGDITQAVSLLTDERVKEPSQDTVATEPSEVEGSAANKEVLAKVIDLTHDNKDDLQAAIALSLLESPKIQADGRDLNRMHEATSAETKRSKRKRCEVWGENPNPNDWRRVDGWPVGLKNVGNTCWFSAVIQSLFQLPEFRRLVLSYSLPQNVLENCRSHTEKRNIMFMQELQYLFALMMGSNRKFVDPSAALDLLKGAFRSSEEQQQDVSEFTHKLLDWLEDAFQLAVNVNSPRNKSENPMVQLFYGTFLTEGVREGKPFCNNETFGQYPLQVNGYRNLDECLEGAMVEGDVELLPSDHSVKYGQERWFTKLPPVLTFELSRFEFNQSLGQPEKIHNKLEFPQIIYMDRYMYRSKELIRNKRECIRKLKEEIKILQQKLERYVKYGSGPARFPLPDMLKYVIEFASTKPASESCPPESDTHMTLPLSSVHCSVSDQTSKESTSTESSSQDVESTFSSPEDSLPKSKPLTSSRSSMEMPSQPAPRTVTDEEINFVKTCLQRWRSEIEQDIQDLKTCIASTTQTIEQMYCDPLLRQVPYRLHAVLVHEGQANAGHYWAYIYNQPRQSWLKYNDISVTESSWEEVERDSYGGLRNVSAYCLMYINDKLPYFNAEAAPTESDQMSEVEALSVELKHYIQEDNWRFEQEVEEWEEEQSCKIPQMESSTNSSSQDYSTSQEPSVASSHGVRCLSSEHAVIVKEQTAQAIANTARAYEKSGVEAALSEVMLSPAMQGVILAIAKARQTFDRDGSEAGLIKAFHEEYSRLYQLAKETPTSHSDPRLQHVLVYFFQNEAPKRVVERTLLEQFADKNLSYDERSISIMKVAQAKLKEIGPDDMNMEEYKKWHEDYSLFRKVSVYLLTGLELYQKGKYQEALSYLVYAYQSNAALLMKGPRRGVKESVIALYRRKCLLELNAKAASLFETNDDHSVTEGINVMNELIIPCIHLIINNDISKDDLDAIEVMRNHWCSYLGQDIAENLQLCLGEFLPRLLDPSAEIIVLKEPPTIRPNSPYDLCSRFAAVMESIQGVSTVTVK
Summary of the method: as §1

Sequence of USP24 (Q9UPU5 whole entry): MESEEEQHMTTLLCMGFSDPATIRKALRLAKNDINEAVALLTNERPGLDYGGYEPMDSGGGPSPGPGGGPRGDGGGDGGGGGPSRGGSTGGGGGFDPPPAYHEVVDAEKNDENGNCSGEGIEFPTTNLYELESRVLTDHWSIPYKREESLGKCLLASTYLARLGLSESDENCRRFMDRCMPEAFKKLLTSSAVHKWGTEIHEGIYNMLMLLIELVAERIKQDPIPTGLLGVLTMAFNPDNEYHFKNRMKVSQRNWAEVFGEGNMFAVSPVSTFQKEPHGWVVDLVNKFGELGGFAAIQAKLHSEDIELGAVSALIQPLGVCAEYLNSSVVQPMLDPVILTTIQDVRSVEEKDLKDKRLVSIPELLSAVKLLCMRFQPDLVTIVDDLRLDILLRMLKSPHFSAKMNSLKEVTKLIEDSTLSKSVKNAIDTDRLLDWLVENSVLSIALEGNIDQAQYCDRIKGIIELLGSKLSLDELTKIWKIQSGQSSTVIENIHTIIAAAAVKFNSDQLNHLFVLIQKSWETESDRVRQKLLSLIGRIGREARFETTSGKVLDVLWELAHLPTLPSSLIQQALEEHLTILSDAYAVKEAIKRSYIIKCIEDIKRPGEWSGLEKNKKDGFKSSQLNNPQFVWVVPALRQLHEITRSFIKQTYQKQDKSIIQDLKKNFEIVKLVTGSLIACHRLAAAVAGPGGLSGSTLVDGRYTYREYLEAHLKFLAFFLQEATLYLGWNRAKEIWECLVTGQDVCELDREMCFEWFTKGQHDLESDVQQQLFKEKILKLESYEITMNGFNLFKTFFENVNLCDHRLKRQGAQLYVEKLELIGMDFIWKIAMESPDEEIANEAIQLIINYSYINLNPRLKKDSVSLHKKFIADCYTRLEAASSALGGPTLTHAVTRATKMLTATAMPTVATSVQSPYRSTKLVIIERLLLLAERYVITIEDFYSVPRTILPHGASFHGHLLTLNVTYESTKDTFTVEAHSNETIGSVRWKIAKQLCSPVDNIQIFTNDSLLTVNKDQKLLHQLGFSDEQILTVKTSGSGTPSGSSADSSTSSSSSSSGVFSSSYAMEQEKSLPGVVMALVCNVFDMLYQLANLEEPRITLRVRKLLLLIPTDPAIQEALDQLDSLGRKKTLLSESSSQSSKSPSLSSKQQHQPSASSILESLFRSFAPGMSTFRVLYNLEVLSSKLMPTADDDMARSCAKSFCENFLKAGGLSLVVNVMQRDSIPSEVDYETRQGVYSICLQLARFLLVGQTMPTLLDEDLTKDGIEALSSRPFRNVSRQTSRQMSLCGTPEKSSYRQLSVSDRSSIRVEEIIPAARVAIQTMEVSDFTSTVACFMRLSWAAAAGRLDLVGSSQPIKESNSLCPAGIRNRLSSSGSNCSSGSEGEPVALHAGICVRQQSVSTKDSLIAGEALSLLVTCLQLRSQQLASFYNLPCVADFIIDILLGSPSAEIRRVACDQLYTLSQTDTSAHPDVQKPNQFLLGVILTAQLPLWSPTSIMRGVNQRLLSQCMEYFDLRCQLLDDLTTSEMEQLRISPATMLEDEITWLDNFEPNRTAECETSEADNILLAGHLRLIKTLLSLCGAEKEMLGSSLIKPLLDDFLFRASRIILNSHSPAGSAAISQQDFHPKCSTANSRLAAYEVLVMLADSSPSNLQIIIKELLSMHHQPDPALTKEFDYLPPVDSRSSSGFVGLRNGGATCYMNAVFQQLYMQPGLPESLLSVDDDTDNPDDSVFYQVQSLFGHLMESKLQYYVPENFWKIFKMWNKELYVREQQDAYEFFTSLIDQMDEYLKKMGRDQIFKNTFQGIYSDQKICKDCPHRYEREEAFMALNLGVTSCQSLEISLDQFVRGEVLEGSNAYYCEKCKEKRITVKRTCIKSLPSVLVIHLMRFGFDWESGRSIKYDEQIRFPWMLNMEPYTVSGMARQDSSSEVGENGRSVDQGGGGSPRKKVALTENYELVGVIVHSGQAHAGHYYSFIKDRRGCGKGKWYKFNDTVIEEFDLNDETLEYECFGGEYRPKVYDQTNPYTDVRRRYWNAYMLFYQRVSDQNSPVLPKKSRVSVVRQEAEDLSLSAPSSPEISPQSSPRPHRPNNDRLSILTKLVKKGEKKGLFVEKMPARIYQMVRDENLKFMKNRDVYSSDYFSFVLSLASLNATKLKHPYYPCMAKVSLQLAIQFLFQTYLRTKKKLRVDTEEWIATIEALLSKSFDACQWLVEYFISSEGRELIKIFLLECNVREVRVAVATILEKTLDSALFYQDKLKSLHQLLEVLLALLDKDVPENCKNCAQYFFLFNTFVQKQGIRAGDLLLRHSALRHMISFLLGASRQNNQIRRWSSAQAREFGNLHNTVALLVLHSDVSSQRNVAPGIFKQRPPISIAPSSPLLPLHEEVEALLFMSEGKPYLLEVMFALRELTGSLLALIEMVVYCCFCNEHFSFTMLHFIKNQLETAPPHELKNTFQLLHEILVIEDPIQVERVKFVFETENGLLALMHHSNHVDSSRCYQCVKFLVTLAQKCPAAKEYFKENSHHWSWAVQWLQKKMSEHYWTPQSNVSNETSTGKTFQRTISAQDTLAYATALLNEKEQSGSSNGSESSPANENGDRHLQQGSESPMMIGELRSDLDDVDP

Question: Which “log2 ratio of Biotin-Ahx-Ub-VS probe labelling” value (“log2 ratio” for short) [1] does the source give for `O=C(CCl)N1CCOC(CCc2ccccc2)C1` (stereo not given) here?
Answer: -0.687

Question: What about the “log2 ratio” value [2] of the same molecule?
Answer: -0.0816

Question: What about the “log2 ratio” value [3] of the same molecule?
Answer: -1.37 (active)

Question: What about the “log2 ratio” value [4] of the same molecule?
Answer: -0.497

Question: What about the “log2 ratio” value [5] of the same molecule?
Answer: -0.802
